Assay [1] relates to Human papillomavirus type 1a protein E7 (residues 44-93). Put plainly: small molecules binding HPV E7 44-93 – biochemical, small-molecule microarray, residues 44-93, 635 nm fluorescence, primary screen (AID 1108).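 Note: E7 fragment applied at 1 µg/mL in TBST for 1 h at 4 C; score combines spot fluorescence with its signal to noise ratio.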 As to conditions: fluorescence 635 nm, higher = more signal.
Assay [2] is described as follows: hepatitis C replication reporter changes, two-sided – Huh7 cells, luciferase reporter, HCV replication inhibitor project, primary screen (AID 1109).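 Note: huh7 hepatoma cells harbouring a luciferase neomycin HCV replicon reporter; luciferase luminescence as measure of HCV replicon replication; test concentration not given here.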 Conditions: Huh7 HCV replicon luciferase reporter, 48 h; higher = more signal. (A reporter such as luciferase makes a cellular process visible.)
Assay [3] addresses Left-right determination factor 2 (Homo sapiens) (UniProt O00292). Put plainly: small molecules binding LEFTY2 protein – biochemical, small-molecule microarray, 635 nm fluorescence scan, primary screen (AID 1110). As to conditions: higher = more signal.
The target in assay [4] is Calmodulin-1 (Homo sapiens) (UniProt P0DP23). Kind of assay: small molecules binding calmodulin-1 with EGTA – biochemical, small-molecule microarray, Cy5-labelled CALM1, profiling panel (AID 1111).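 Note: labelled calmodulin applied in Tris saline Tween buffer holding calcium plus EGTA and DTT.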 As to conditions: Cy5-CALM1 binding fluorescence, higher = more signal.
For assay [5] the target is unchanged. Put plainly: small molecules binding Ca-loaded calmodulin-1 – biochemical, small-molecule microarray, Cy5-labelled CALM1, plus calcium, artefact control for SMM control-protein annotation, profiling panel (AID 1112).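 Note: score merges spot fluorescence with signal to noise from triplicate slides.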 As to conditions: Cy5-CALM1 binding fluorescence, higher = more signal.
Assay [6] can be described thus: probe aWnt5a binding to arrayed compounds – biochemical, biotinylated probe, 635/667 nm fluorescence, primary screen (AID 1113).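 Note: score merges 667 nm fluorescence intensity with signal-to-noise per printed feature.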 As to conditions: small-molecule microarray, higher = more signal.
The nature of assay [7]: probe aShh binding to arrayed compounds – biochemical, biotinylated probe, 635/667 nm fluorescence, primary screen (AID 1114).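 Note: probe is biotin-labelled aShh protein from a stem cell growth factor screen; measures binding of labelled protein to compounds printed on the slide; score merges feature fluorescence at 667 nm with signal-to-noise.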 Conditions: small-molecule microarray, higher = more signal.
The nature of assay [8]: probe aNog binding to arrayed compounds – biochemical, biotinylated probe, 635/667 nm fluorescence, primary screen (AID 1115).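 Note: probe is biotinylated aNog protein used at 0.15 µg/mL for 1 h at 4 C; z-score combines 667 nm fluorescence of each spot with its signal to noise.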 Conditions: small-molecule microarray, higher = more signal.
Assay [9] has as its target Torsin-1A-interacting protein 1 (Homo sapiens) (UniProt Q5JTV8). Kind of assay: compound microarray binding of lysate hLAP1 – cell lysate, small-molecule microarray, COS7 lysate, 635/667 nm fluorescence, primary screen (AID 1116). Conditions: 635 nm fluorescence, higher = more signal.
The target of assay [10] is Alpha-bungarotoxin (Bungarus multicinctus) (UniProt P60615). Put plainly: compounds binding labelled alpha-BTX control protein – biochemical, small-molecule microarray, Alexa647 label, 635/667 nm fluorescence, artefact control for SMM control protein annotation, profiling panel (AID 1117). As to conditions: alpha-BTX-A647 binding fluorescence, higher = more signal.
Sequence of Alpha-bungarotoxin (Bungarus multicinctus) (P60615 whole entry, looked up): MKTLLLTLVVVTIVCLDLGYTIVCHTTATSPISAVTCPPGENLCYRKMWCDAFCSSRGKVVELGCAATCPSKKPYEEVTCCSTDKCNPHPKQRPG
Another assay addresses Albumin (Bos taurus) (UniProt P02769). Put plainly: compounds binding labelled BSA control protein – biochemical, small-molecule microarray, Alexa647 label, 635/667 nm fluorescence, artefact control for SMM control protein annotation, profiling panel (AID 1118).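 Note: score merges 667 nm emission intensity and signal-to-noise per printed compound spot.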 As to conditions: BSA-A647 binding, fluorescence 635 nm, higher = more signal.
A short description of assay [11]: probe aXIP binding to arrayed compounds – biochemical, NeuroSMM set, 635/667 nm fluorescence, primary screen (AID 1119).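 Note: probe is the protein aXip251-270 applied at 1 µg/mL to compound-printed slides; binding of probe to printed compounds measured as 667 nm fluorescence plus signal to noise.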 As to conditions: small-molecule microarray, higher = more signal, called active from +8 up or from −8 down.
Assay [12] is described as follows: probe aNOTCH3 binding on compound microarray – biochemical, small-molecule microarray, 635/667 nm fluorescence, primary screen (AID 1120).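 Note: probe is a biotin-tagged antibody raised against NOTCH3 rather than NOTCH3 protein; score merges spot fluorescence near 667 nm with spot signal to noise.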 Conditions: higher = more signal.
The nature of assay [13]: probe aNOTCH2 binding on compound microarray – biochemical, small-molecule microarray, 635/667 nm fluorescence, primary screen (AID 1121).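 Note: score merges feature fluorescence read at 667 nm with its signal to noise.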 As to conditions: higher = more signal.
Assay [14] deals with Carbonic anhydrase 2 (Homo sapiens) (UniProt P00918). Kind of assay: compounds binding carbonic anhydrase 2 – biochemical, small-molecule microarray, Alexa647-labelled CAII, profiling panel (AID 1122). As to conditions: CAII-A647 binding fluorescence, higher = more signal.
The nature of assay [15]: COS7 lysate on small-molecule microarray, probe aHis, 635 nm (AID 1123).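 Note: z-score combines 667nm fluorescence intensity with signal-to-noise per printed compound spot.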 As to conditions: COS7 cell lysate, fluorescence, higher = more signal.
The nature of assay [16]: probe aLAP1 signal on lysate-treated microarray – cell lysate, small-molecule microarray, COS7 lysate, primary screen (AID 1124).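 Note: lysate comes from COS7 cells expressing LAP1 and is applied at 0.3 µg/mL; score merges spot fluorescence near 667 nm with signal-to-noise over triplicate slides.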 Conditions: probe aLAP1, fluorescence, higher = more signal.
In a further assay the test system is Sam68 (KHDRBS1). Put plainly: compounds binding KHDRBS1 protein – biochemical, small-molecule microarray, 635 nm fluorescence, primary screen (AID 1125).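 Note: score merges 667 nm channel intensity with signal to noise over triplicate slides.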 As to conditions: higher = more signal.
The test system of assay [17] is Chordin-like protein 2 (CHRDL2). Kind of assay: compounds binding chordin-like 2 – biochemical, small-molecule microarray, 635 nm fluorescence, primary screen (AID 1126).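 Note: printed compound slides probed with Chrdl2 protein at 4 µg/mL for 1 h at 4 C; score merges 667 nm emission intensity with signal to noise over three replicate slides.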 As to conditions: fluorescence 635 nm, higher = more signal.
Assay [18] has as its target Concanavalin-A (Canavalia ensiformis) (UniProt P02866). Kind of assay: compounds binding concanavalin A lectin – biochemical, small-molecule microarray, Alexa647 label, 635 nm, artefact control for SMM control protein annotation, primary screen (AID 1127).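 Note: z combines 667 nm emission intensity with signal-to-noise across three replicate slides.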 As to conditions: ConA-A647 binding fluorescence, higher = more signal.

Activity calls are given as the source filed them.

These results are taken from PubChem BioAssay.

Sequence of Albumin (Bos taurus) (P02769 whole entry, looked up): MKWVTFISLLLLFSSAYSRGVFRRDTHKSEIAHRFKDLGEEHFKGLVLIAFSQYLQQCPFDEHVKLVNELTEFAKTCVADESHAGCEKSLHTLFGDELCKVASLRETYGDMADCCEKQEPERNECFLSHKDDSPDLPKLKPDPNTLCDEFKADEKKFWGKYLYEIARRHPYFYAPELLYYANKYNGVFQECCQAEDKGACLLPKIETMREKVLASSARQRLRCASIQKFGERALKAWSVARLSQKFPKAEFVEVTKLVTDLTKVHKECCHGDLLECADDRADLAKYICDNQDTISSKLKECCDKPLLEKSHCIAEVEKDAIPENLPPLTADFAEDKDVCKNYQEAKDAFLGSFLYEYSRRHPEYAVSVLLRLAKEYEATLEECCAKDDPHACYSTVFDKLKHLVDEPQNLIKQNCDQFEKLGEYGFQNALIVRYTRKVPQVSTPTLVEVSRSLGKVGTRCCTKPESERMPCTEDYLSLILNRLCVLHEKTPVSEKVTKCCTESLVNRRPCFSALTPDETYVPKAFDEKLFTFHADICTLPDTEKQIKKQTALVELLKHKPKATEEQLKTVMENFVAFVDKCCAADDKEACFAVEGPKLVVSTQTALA
Sequence of Concanavalin-A (Canavalia ensiformis) (P02866 whole entry, looked up): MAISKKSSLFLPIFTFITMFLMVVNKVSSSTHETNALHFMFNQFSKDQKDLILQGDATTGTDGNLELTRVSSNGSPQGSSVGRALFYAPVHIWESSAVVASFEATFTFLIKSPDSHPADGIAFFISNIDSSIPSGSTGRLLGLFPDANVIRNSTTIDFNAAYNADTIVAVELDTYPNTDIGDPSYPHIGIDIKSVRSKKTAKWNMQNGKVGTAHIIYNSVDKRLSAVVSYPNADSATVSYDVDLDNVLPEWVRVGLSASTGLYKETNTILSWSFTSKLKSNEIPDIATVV
Sequence of Left-right determination factor 2 (Homo sapiens) (O00292 whole entry, looked up): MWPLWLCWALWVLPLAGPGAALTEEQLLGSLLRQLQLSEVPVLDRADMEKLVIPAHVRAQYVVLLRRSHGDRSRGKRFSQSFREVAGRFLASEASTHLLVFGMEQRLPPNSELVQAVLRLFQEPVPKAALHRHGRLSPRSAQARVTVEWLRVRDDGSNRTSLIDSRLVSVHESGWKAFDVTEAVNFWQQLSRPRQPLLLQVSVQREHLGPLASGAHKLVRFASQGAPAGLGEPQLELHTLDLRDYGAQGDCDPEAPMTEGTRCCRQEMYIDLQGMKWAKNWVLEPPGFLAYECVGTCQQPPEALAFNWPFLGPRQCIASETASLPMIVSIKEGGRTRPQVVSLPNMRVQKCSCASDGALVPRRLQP
Sequence of Torsin-1A-interacting protein 1 (Homo sapiens) (Q5JTV8 whole entry, looked up): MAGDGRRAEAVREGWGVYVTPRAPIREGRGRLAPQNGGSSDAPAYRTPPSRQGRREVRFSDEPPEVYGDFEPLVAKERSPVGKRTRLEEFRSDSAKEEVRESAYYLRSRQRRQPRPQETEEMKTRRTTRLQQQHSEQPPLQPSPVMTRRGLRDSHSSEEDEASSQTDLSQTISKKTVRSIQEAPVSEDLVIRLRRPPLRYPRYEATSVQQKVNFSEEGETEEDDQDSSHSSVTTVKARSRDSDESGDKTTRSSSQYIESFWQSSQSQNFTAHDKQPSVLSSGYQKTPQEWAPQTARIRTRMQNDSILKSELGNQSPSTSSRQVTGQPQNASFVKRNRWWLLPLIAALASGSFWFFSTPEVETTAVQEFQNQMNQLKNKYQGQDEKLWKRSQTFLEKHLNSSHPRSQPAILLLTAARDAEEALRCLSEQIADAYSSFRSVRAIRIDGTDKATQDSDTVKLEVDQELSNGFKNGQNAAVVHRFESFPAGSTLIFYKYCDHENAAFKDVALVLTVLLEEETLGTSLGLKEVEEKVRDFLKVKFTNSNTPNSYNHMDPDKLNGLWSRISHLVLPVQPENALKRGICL

For `CCOC(=O)[C@H](CC(C)C)NC(=O)CCC1CC(OC(=O)NCCc2ccc(F)cc2)CC2(CCCC(COC(=O)NCCCN3CCCC3=O)O2)O1` (stereo not given in full), the composite z-score in assay [1] was 0.681; in assay [3] it was 0.491; in [4] it was 0.116; in assay [5], -0.0004; in [6], 0.0108; in assay [7], -0.2. Besides, the composite z-score was -0.451 in [8]; 0.422 in assay [9]; 1.54 in assay [10]; 0.353 with Albumin (Bos taurus); -0.179 in assay [12]; -0.0839 in assay [13]. The composite z-score in assay [14] came out at 0.325; in assay [15], 0.619; in assay [16] it was 0.16; with Sam68 (KHDRBS1), 0.883; in [17], 0.473; in assay [18], 0.0423. In addition, the z-score in assay [2] is -1.2. The composite Z-score in [11] was 0.0886 (inactive).
As to `C[C@H]1CC[C@H]2C(=O)N[C@H](Cc3ccccc3)C(=O)N2[C@@H]1c1ccccc1`, the composite z-score is -1.38 in assay [1]; 0.395 in assay [3]; -0.742 in [4]; -0.194 in assay [5]; -0.127 in assay [6]; 0.37 in assay [7]. Besides, the composite z-score in [8] is -0.0428; in assay [9], 0.51; in assay [10], -0.009; in the assay with Albumin (Bos taurus) it was -0.456; in [12], -0.177; in assay [13], -0.0811. Also, the composite z-score in assay [14] was -0.0975; in [15], -0.227; in assay [16] it was -0.306; in the assay on Sam68 (KHDRBS1), -0.824; in [17], 0.678; in assay [18] it was -0.126. Moreover, the z-score in assay [2] was -0.283. The composite Z-score in [11] was 0.418 (inactive).
For `COC(=O)[C@H](C)NC(=O)CCC1CC(OC(=O)NCCc2ccc(F)cc2)CC2(CCCC(COC(=O)NCC3CCCCC3)O2)O1` (stereo not given in full), the composite z-score in [1] was 1.39; in assay [3], 0.573; in [4], 0.71; in assay [5], -0.039; in assay [6] it was -0.1; in assay [7] it was 0.0469. Besides, the composite z-score is 0.144 in assay [8]; 0.774 in assay [9]; 0.382 in [10]; 0.0505 with Albumin (Bos taurus); -0.0362 in assay [12]; -0.106 in [13]. Also, the composite z-score was determined as 0.427 in [14]; 1.52 in [15]; 0.191 in assay [16]; 1.3 in the assay on Sam68 (KHDRBS1); 0.507 in [17]; 0.971 in assay [18]. The compound further yielded a z-score in assay [2] of -1.34. In addition, the composite Z-score in [11] is 0.697 (inactive).
Take `CC(C)[C@H](NC(=O)OC(C)(C)C)[C@@H](O)CC(=O)C(C)(C)C`: the composite z-score in [1] was 0.223; in assay [3] it was -0.1; in assay [4], -0.32; in [5], -0.748; in assay [6], -0.18; in assay [7], -0.24. The composite z-score in [8] is 0.237; in [9], 0.161; in assay [10], 0.302; in the assay with Albumin (Bos taurus) it was -0.269; in assay [12], -0.178; in assay [13], -0.152. For the same compound, the composite z-score was -0.163 in assay [14]; 0.163 in assay [15]; -0.0769 in [16]; -0.0938 in the assay on Sam68 (KHDRBS1); 0.591 in [17]; 0.188 in assay [18]. In assay [2], the z-score turned out to be 0.515. In addition, the composite Z-score in [11] was -0.382 (inactive).
In the case of `COC(=O)[C@@H]1CC[C@H](C)[C@@H](c2ccc(C)cc2)N1C(=O)c1ccc(C=NO[C@@H](C)c2cc(-c3c(C)cc(C)cc3C)no2)cc1`, the composite z-score in assay [1] is 1.04; in [3] it was 0.45; in [4] it was 0.0785; in assay [5], -0.37; in assay [6] it was -0.0236; in assay [7], -0.141. Also, the composite z-score in assay [8] was 0.0373; in [9], 0.722; in assay [10], 0.208; in the assay with Albumin (Bos taurus), 0.432; in assay [12], -0.004; in assay [13] it was -0.126. The composite z-score in assay [14] was 0.154; in assay [15], -0.0142; in assay [16] it was -0.207; in the assay on Sam68 (KHDRBS1), 1.2; in assay [17], 0.306; in [18], 0.894. In addition, the z-score in [2] is -0.542. Also, in assay [11], the composite Z-score is -0.136 (inactive).
